Many of the other results were omitted from the sample, so hits are more common in it than they were.
Giardia FBPA inh = inhibitors of Giardia lamblia fructose-1,6-bisphosphate aldolase | purified Giardia FBPA | A8B2U2 | 0.71% of 290,000 active | Potency, µM (titrated, usually from 59.6 µM), for inactives: at the top dose activity, negative = inhibition, hits mostly inhibitors; note: potency is the fitted concentration of half-maximal effect; % is set by controls: 0 for no effect and ±100 for the full control effect; nearly all actives have a fitted effect of over 55% in size
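Giardia FBPA (40 nM reagent) was preincubated 10 min at RT with compound (up to 57.5 uM final), then substrate plus GAPDH/TPI/NAD/arsenate coupling system with diaphorase/resazurin was added; resorufin fluorescence (525/598 nm) was read after 20 min.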
Cycloheximide cs = counter-screen for Shiga toxin inhibitors: cycloheximide protein synthesis inhibition. AID 2314. max response, %. 12% of 300,000 active. cell reporter, cycloheximide protein synthesis inhibition counterscreen; in the data active = max response mostly above about 13%, no sharp cut-off; inactive = mostly below about 14%; note: read at 38.3 µM for the half of the compounds with a filed dose; 0% is about no effect
Tb PYK inh = inhibitors of Trypanosoma brucei pyruvate kinase; TbPYK enzyme, Kinase-Glo Plus ATP luminescence, 45 min; AID 624173; Potency, µM (titrated, usually from 76.8 µM), without a hit: at the highest dose activity, negative = inhibition, most hits filed as inhibitors; Q57TT1; 0.12% of 410,000 active; note: potency is the fitted concentration of half-maximal effect; % is set by controls: 0 for no effect and ±100 for the full control effect; nearly all actives have a fitted effect of over 50% in size
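Glycolytic pyruvate kinase of T. brucei was incubated with substrate, test compound and 130 uM ADP for 45 minutes at room temperature. Luminescent Kinase-Glo Plus signal was measured after 10 minutes.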
LmPK inh = blocks Leishmania mexicana pyruvate kinase activity; Q27686; Potency, µM (highest dose often 57.5 µM), for the others: at the highest dose activity change, negative = inhibition, usual class: inhibitors; 0.37% of 290,000 active; AID 1721; purified LmPK, Kinase-Glo ATP luminescence, 1 h; note: potency is the fitted concentration of half-maximal effect; % is set by controls: 0 for no effect and ±100 for the full control effect
Target sequence (Q27686 whole entry, looked up): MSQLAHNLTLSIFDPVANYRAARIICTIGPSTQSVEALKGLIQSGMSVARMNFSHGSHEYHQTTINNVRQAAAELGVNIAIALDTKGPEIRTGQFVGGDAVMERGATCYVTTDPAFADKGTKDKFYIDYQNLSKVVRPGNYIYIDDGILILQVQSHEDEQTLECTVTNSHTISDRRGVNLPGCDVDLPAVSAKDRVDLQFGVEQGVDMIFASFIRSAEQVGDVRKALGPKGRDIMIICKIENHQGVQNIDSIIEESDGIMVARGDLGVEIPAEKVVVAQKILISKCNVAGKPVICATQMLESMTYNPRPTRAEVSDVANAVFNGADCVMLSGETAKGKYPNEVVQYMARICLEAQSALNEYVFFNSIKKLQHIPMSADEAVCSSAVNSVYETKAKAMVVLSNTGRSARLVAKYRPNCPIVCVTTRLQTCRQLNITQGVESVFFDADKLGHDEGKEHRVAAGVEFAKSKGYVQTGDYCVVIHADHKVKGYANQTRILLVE
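Purified LmPK (0.1 nM) converted ADP (0.1 mM) to ATP with PEP (0.5 mM) in imidazole buffer pH 7.2 with KCl and MgCl2, 1 h at room temperature. ATP was read by Kinase-Glo luminescence; data normalized to uninhibited and no-enzyme controls.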
Shiga toxin inh = Shiga toxin inhibition | Vero cells, Shiga toxin protein synthesis inhibition reporter | 9.2% of 290,000 active | inhibition, % at 38.7 µM; in the data active = inhibition mostly above about 28%, no sharp cut-off; inactive = mostly below about 43%; note: 0% is about no effect
RE007 growth inh = less growth of the S. pombe RE007 Vpr strain | Potency, µM (titrated, usually from 92.2 µM), for inactives: top-dose activity change, negative = less growth, most hits filed as inhibitors | AID 651644 | S. pombe RE007 Vpr strain, BacTiter-Glo ATP luminescence, 24 h | 0.21% of 360,000 active; active = well fitted falling curve with a large enough effect; inconclusive = small, poorly fitted or top-dose-only effect; inactive = no such curve, though single readings can be large or run the other way; note: potency is the fitted concentration of half-maximal effect; % is set by controls: 0 for no effect and ±100 for the full control effect; nearly all actives have a fitted effect of over 50% in size
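Fission yeast strain RE007, carrying one chromosomally integrated HIV-1 vpr copy, was seeded at OD 0.01 in PMG+AL medium with 23 nL pinned compound. After 24 h at 30 °C and 99% humidity, viability was read by BacTiter-Glo luminescence.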
Active calls of the source: *; [ ] = dose if it differs, or a comment. Unless noted, calls come from the whole dose curve; as a rule, active = well fitted curve in the direction sought with a large enough effect; inconclusive = small, poorly fitted or top-dose-only effect, or another doubt; inactive = no such curve, though single readings can be large; an effect the other way counts as inactive or inconclusive.

For O=c1[nH]c(O)c(/C=C2\C=Nc3ccccc32)[nH]1 the results were Giardia FBPA inh 1%, Cycloheximide cs 18*, Tb PYK inh 2%, LmPK inh -1%, Shiga toxin inh 13 and RE007 growth inh 6%.
`CC(=O)c1cccc(NC(=S)NCc2ccccc2)c1` gave Giardia FBPA inh 1%, Cycloheximide cs -1, Tb PYK inh 3%, LmPK inh 0%, Shiga toxin inh -2 and RE007 growth inh -15%.
`O=C1CC(N2CCCCCC2)C(=O)N1c1ccc(F)cc1` (configuration not stated) gave Giardia FBPA inh 3%, Cycloheximide cs -4, Tb PYK inh -4%, LmPK inh 0%, Shiga toxin inh 18 and RE007 growth inh 10µM*.
For CCCCCCC(=O)N(O)C1CC(=O)N(c2ccc(Cl)cc2)C1=O (configuration not stated) the results were Giardia FBPA inh -16%, Cycloheximide cs -2, Tb PYK inh -24%, LmPK inh -25%, Shiga toxin inh 1 and RE007 growth inh 4µM*.
Screening O=C(Nc1cccc(NC(=O)c2ccco2)c1)c1cccc(Br)c1 returned Giardia FBPA inh 6%, Cycloheximide cs 21, Tb PYK inh -4%, LmPK inh -3%, Shiga toxin inh 86* and RE007 growth inh 7%.
Screening COc1ccc(-c2oc3cc(OC)ccc3c(=O)c2O)cc1 returned Giardia FBPA inh 7%.
`CCN(CC)CCCNC(=O)C1CCN(C(=O)c2oc3cc4sc(N(C)C)nc4cc3c2C)CC1` gave Giardia FBPA inh -17%, Cycloheximide cs 19*, Tb PYK inh -11%, LmPK inh -1%, Shiga toxin inh 24 and RE007 growth inh -2%.
For Cc1ccc(NC(=O)C2=C(c3ccccc3)S(=O)(=O)CCS2(=O)=O)cc1 the results were Giardia FBPA inh -1%, Cycloheximide cs 34*, Tb PYK inh -12%, LmPK inh 5%, Shiga toxin inh 22 and RE007 growth inh 2%.
O=C(Nc1nsc(-c2ccccc2)n1)c1ccc(F)cc1 was read as Giardia FBPA inh -8%, Cycloheximide cs 32*, Tb PYK inh 0%, LmPK inh -3%, Shiga toxin inh 74* and RE007 growth inh -14%.
COc1ccc(-c2csc(Nc3ccc(S(N)(=O)=O)cc3)n2)cc1OC was read as Giardia FBPA inh -15%, Cycloheximide cs -6, Tb PYK inh -20%, LmPK inh 9%, Shiga toxin inh -11 and RE007 growth inh 31%.
Cc1ccc(OCCOc2cccc3ccc(C)nc23)c([N+](=O)[O-])c1 was read as Giardia FBPA inh inconclusive, Cycloheximide cs 13, Tb PYK inh 20%, LmPK inh 0%, Shiga toxin inh 51 and RE007 growth inh -20%.
`COc1cc(/C=N/NC(=O)CNC(=O)c2ccc3c(c2)OCCO3)ccc1O` gave Giardia FBPA inh 2%, Cycloheximide cs 11, Tb PYK inh -5%, LmPK inh 1%, Shiga toxin inh 17 and RE007 growth inh 19%.
CC(=O)Oc1c(Br)cc(N(C(C)=O)S(=O)(=O)c2ccccc2)c2ccccc12 was read as Giardia FBPA inh 28µM*, Cycloheximide cs 2, Tb PYK inh -18%, LmPK inh inconclusive and RE007 growth inh 2%.
O=C(O)c1ccc(N/N=C/c2ccc(-c3ccccc3Cl)o2)cc1 was read as Giardia FBPA inh 3%, Cycloheximide cs 50*, Tb PYK inh -1%, LmPK inh 6%, Shiga toxin inh 100* and RE007 growth inh inconclusive.
`CCN(CC)C(=O)C1=C(C)N(Cc2ccc(OC)cc2)C(=O)C(CC(=O)NC2CCCC2)C1` (configuration not stated) gave Tb PYK inh 5% and RE007 growth inh 4%.
`Cc1ccc(NC(=O)COc2ccccc2CNC(C)(C)CC(C)(C)C)cc1` gave Giardia FBPA inh 6%, Cycloheximide cs -1, Tb PYK inh -10%, LmPK inh -1%, Shiga toxin inh -11 and RE007 growth inh -13%.
Screening COc1ccc(CC(=O)NNC(=O)c2ccccn2)cc1 returned Giardia FBPA inh 18%, Cycloheximide cs 12*, Tb PYK inh 3%, LmPK inh -3%, Shiga toxin inh 64 and RE007 growth inh 14%.
Screening COc1cccc(-c2cc(C(=O)N3CCc4ccccc4C3)[nH]n2)c1 returned Giardia FBPA inh 2%, Cycloheximide cs 26*, Tb PYK inh -4%, LmPK inh 3%, Shiga toxin inh 38* and RE007 growth inh -10%.
For Cc1ccc(OCC(=O)Nc2ccc3nc(SCC(N)=O)sc3c2)cc1 the results were Tb PYK inh -1%.
Screening CCOc1ccc(C(=O)OCC(=O)NC2CCCCCCC2)cc1 returned Tb PYK inh -5% and RE007 growth inh -3%.
Cc1cnc(CNc2cc(-c3ccccc3C(F)(F)F)ncn2)cn1 was read as Giardia FBPA inh -18%.
C=CCN(c1ccccc1)S(=O)(=O)c1ccc2[nH]cc(C(=O)NCCOC)c(=O)c2c1 was read as Giardia FBPA inh -2%, Cycloheximide cs -2, Tb PYK inh -4%, LmPK inh 2%, Shiga toxin inh -6 and RE007 growth inh -6%.
Screening COc1cc2c(cc1NC(=O)c1ccccc1F)CCCC2 returned Giardia FBPA inh -1%, Cycloheximide cs 50*, Tb PYK inh -6%, LmPK inh 1%, Shiga toxin inh 93* and RE007 growth inh 0%.
For CN(C)/C=C(/C#N)C(=O)c1cccc(Oc2ccc(C(C)(C)C)cc2)c1 the results were Giardia FBPA inh 13%, Cycloheximide cs -3, Tb PYK inh -1%, LmPK inh 5%, Shiga toxin inh -20 and RE007 growth inh 19%.
For CCOC(=O)C1CCCN(C(=O)CC(C)c2ccccc2)C1 (configuration not stated) the results were Giardia FBPA inh 1%, Cycloheximide cs 101*, Tb PYK inh 0%, LmPK inh -2%, Shiga toxin inh 169* and RE007 growth inh -1%.
COc1ccccc1NC(=O)NC(=O)c1ccccc1 was read as Giardia FBPA inh 1%, Cycloheximide cs 23*, Tb PYK inh -5%, LmPK inh -5%, Shiga toxin inh 59* and RE007 growth inh 22%.
For CC(=O)OCC=C1CCC2C3CC(C)C4=CC(=O)CCC4(C)C3C(O)CC12C (configuration not stated) the results were Tb PYK inh 1% and RE007 growth inh 2%.
Cc1ccc2nc(Cl)c3nnnn3c2c1 was read as Giardia FBPA inh 11%, Cycloheximide cs 0, Tb PYK inh 0%, LmPK inh -4%, Shiga toxin inh -3 and RE007 growth inh 25µM*.
Screening Cc1nc(NC(=O)c2csc3ccccc23)sc1C returned Giardia FBPA inh -11%, Cycloheximide cs 39*, Tb PYK inh -4%, LmPK inh -1%, Shiga toxin inh 123* and RE007 growth inh -21%.
`CCCCC/C=C\C/C=C\C/C=C\CCCCCCC(=O)O[C@H](COCCCCCCCCCCCCCCCC)COP(=O)([O-])OCC[N+](C)(C)C` gave Giardia FBPA inh 0%.
`O=C(Nc1ccc(C(=O)N2CCOCC2)cc1)c1cccc(Br)c1` gave Cycloheximide cs 30*, Tb PYK inh 10%, LmPK inh -14%, Shiga toxin inh 69 and RE007 growth inh -1%.

From PubChem BioAssay
